± gives the standard deviation of the averaged measurements. The full data set covers some 6,500 targets. This sample favours those with the largest changes.
Compound: Nc1ncnc2c1ncn2[C@@H]1O[C@H](COP(=O)(O)OP(=O)(O)OP(=O)(O)O)[C@@H](O)[C@H]1O [adenosine triphosphate]
Test: NP40-soluble protein abundance relative to vehicle (solubility fold change) (ratio); higher = more soluble protein in presence of ATP
Summary of the method: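 Each value is a fold change relative to the detergent-processed vehicle, calculated per replicate from vsn-normalised intensities. Jurkat crude lysate received eight concentrations (0.1 to 10 mM) for 10 min at room temperature and 3 min at 37 °C, then was solubilised in 0.8% NP40 with benzonase (60 min, 4 °C). The ultracentrifuged supernatant was TMT-labelled and run by LC-MS/MS in three independent experiments.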

UniProt Q96FV2, sequence (Q96FV2 whole entry, one chain of several): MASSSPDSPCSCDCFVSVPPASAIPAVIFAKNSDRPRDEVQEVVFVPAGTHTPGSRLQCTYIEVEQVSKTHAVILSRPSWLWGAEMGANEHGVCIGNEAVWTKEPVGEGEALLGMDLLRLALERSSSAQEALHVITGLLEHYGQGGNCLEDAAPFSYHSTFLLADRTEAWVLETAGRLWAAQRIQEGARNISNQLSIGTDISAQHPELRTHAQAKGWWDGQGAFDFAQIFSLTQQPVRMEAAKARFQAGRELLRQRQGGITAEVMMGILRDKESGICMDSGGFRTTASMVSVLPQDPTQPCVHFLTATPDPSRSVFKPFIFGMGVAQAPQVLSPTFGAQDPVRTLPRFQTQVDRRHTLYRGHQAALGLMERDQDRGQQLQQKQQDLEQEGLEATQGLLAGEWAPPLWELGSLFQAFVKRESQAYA
UniProt Q12768, sequence (Q12768 whole entry, one chain of several): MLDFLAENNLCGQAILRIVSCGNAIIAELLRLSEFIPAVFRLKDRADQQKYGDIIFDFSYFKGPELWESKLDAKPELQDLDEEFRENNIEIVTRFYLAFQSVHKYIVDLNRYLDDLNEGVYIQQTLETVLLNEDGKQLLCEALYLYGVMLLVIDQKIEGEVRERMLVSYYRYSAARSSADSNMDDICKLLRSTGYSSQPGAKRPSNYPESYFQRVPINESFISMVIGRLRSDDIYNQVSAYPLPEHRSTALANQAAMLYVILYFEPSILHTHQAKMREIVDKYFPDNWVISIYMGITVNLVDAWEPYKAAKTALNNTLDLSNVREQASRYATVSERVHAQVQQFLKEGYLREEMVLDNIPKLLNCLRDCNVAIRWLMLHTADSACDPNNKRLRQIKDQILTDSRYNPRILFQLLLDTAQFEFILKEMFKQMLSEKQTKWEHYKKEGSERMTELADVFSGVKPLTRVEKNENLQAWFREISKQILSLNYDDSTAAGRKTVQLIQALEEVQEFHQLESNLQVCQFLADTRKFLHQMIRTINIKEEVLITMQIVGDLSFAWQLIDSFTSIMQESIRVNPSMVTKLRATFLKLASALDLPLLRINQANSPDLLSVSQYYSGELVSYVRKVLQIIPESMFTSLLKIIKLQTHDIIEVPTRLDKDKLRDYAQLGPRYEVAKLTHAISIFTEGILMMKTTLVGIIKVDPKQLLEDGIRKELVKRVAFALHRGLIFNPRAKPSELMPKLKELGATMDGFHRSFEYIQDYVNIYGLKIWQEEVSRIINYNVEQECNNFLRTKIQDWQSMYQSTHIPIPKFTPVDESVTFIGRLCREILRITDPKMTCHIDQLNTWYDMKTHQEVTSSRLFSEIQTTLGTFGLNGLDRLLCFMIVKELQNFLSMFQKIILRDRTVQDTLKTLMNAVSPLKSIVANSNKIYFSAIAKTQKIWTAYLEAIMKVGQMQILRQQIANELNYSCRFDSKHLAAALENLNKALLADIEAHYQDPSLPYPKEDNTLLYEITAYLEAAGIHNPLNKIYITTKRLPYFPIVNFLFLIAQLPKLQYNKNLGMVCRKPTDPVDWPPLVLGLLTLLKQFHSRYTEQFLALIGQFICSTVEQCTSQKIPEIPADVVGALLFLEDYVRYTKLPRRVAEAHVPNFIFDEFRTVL
UniProt P04632, sequence (P04632 whole entry, one chain of several): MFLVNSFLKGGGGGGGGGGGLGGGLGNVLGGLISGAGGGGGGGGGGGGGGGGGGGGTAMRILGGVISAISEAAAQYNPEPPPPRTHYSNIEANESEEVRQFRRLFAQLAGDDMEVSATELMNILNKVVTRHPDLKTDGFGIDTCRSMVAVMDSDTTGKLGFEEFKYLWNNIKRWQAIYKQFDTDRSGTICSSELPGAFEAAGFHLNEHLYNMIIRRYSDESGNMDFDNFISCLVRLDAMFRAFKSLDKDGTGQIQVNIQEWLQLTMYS
UniProt Q92993, sequence (Q92993 whole entry, looked up, one chain of several): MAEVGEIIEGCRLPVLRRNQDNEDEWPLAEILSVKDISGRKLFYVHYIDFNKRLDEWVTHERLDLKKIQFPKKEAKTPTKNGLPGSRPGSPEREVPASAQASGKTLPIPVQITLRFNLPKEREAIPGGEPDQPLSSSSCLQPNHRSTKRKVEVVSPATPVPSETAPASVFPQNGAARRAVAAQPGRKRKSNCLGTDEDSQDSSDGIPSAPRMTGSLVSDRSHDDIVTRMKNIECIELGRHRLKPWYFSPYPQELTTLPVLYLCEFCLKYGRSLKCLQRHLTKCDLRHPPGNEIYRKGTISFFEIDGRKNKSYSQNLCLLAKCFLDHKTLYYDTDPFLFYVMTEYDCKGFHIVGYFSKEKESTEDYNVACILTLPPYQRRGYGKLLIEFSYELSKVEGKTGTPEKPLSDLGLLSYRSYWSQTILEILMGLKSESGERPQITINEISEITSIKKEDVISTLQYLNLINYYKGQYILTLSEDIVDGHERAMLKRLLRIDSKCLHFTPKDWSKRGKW
UniProt Q5TC12, sequence (Q5TC12 whole entry, one chain of several): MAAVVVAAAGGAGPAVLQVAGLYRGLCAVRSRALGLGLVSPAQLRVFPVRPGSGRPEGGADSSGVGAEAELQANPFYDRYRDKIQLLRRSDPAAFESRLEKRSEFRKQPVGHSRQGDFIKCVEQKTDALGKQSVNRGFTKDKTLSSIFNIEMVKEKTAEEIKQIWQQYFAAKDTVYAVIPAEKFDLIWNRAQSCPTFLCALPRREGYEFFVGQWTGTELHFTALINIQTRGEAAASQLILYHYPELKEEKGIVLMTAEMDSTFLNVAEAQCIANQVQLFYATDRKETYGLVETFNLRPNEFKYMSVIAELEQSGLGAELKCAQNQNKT
UniProt Q12851, sequence (Q12851 whole entry, one chain of several): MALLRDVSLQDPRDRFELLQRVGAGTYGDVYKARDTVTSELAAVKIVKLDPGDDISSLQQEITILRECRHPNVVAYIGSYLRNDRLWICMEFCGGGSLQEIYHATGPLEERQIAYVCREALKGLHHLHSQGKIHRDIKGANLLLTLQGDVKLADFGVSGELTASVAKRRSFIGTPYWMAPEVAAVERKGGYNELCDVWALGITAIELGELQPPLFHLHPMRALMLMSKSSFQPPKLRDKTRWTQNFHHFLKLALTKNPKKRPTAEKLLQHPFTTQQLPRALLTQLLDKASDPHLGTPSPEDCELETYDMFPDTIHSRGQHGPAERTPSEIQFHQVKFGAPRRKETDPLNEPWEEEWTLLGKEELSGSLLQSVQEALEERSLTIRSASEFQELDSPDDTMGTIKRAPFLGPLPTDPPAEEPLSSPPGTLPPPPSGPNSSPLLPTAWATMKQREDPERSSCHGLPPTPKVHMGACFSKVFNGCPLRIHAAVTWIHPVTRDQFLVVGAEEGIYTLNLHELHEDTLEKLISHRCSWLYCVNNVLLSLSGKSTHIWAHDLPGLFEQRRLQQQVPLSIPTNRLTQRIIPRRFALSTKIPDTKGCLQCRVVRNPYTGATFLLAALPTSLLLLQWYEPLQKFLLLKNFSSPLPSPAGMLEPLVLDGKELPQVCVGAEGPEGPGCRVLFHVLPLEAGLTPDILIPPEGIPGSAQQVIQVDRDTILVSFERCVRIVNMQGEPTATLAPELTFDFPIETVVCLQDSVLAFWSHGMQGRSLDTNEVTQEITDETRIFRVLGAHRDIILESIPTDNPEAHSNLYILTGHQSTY
UniProt O75832, sequence (O75832 whole entry, one chain of several): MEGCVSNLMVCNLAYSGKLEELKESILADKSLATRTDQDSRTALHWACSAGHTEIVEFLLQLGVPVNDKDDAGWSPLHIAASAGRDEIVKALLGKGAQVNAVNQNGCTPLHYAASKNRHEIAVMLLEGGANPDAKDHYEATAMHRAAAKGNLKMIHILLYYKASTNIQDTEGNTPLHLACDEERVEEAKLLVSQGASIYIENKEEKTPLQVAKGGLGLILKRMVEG
UniProt P13693, sequence (P13693 whole entry, one chain of several): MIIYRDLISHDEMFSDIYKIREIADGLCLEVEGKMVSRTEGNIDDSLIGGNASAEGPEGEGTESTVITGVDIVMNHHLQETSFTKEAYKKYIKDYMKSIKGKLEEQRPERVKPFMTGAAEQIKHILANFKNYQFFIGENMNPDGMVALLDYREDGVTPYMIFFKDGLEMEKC
UniProt Q9H2U2, sequence (Q9H2U2 whole entry, one chain of several): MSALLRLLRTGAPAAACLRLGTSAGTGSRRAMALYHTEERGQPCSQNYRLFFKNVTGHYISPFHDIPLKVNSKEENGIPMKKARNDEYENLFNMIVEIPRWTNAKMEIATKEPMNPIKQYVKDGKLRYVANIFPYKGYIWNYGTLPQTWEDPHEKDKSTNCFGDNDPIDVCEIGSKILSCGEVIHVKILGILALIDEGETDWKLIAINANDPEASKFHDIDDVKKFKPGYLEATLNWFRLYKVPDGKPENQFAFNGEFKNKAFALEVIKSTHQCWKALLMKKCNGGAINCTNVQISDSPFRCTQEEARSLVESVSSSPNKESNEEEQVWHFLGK
UniProt O14524, sequence (O14524 whole entry): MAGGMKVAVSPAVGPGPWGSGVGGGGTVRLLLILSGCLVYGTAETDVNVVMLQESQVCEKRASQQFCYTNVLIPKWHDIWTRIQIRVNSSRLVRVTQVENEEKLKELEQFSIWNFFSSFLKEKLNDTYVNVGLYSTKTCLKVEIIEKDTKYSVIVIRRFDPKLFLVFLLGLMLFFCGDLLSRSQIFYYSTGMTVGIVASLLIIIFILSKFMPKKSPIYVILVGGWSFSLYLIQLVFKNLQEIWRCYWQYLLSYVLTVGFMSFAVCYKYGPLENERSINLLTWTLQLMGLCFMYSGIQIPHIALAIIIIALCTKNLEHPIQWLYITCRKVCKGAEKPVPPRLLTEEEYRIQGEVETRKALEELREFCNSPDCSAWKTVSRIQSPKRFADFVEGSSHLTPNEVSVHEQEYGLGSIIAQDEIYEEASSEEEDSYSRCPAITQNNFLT
UniProt O43809, sequence (O43809 whole entry): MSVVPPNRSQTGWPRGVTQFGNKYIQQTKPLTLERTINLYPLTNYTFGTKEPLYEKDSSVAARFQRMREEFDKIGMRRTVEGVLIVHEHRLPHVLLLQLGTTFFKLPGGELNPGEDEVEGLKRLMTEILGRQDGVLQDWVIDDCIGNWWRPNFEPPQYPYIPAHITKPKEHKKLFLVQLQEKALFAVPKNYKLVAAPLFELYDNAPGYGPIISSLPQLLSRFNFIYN

Target	NP40-soluble protein abundance (concentration: 1mM)	NP40-soluble protein abundance (concentration: 2mM)	NP40-soluble protein abundance (concentration: 4mM)	NP40-soluble protein abundance (concentration: 6mM)	NP40-soluble protein abundance (concentration: 8mM)	NP40-soluble protein abundance (concentration: 10mM)
A0A0A6YYA7|Q12851|Q12851-2 (UniProt Q12851)	1.02 ± 0.026	1 ± 0.044	1.03 ± 0.063	0.994 ± 0.079	0.994 ± 0.026	0.998 ± 0.027
J9JID7|Q03252 (UniProt Q03252)	1 ± 0.066	0.943 ± 0.063	1.01 ± 0.065	1.06 ± 0.037	1.03 ± 0.047	1.09 ± 0.059
J3QL71|Q96FV2 (UniProt Q96FV2)	0.96 ± 0.029	0.97 ± 0.011	0.98 ± 0.025	0.944 ± 0.019	0.959 ± 0.032	0.984 ± 0.015
I3L0L6|Q9H6Y7 (UniProt Q9H6Y7)	0.901 ± 0.033	0.93 ± 0.016	0.896 ± 0.051	0.962 ± 0.064	0.921 ± 0.066	0.864 ± 0.065
I3L2M1|J3KNL2|Q8WYJ6 (UniProt Q8WYJ6)	0.941 ± 0.031	0.945 ± 0.017	0.948 ± 0.022	0.928 ± 0.033	0.932 ± 0.04	0.941 ± 0.033
UniProt O14776|O14776-2	0.972 ± 0.011	0.9735 ± 0.0036	0.959 ± 0.024	1.03 ± 0.021	1.01 ± 0.024	1.02 ± 0.013
MED7 (UniProt O43513)	1.23 ± 0.3	1.17 ± 0.091	1.09 ± 0.056	1.2 ± 0.37	1.23 ± 0.26	1.28 ± 0.34
B1AJY7|O75832 (UniProt O75832)	1 ± 0.082	0.973 ± 0.031	0.955 ± 0.065	0.977 ± 0.076	0.947 ± 0.056	0.863 ± 0.043
E9PJN1|O75676|O75676-2 (UniProt O75676)	1.36 ± 0.22	2.6 ± 1.5	1.34 ± 0.17	1.35 ± 0.17	1.31 ± 0.26	1.38 ± 0.13
J3KTL2|Q07955 (UniProt Q07955)	1.41 ± 0.16	1.53 ± 0.14	1.7 ± 0.11	1.93 ± 0.19	1.89 ± 0.097	1.98 ± 0.093
A2ABJ5|O75955|A0A140T9R1 (UniProt O75955)	1.03 ± 0.047	0.948 ± 0.029	0.926 ± 0.012	0.925 ± 0.11	0.931 ± 0.071	0.916 ± 0.052
M0R042|P04350 (UniProt P04350)	1.01 ± 0.089	0.962 ± 0.037	1.02 ± 0.034	0.934 ± 0.058	1.02 ± 0.018	0.955 ± 0.071
A0A0G2JPP5|Q14160|Q14160-3|A0A0G2JNZ2 (UniProt Q14160)	0.973 ± 0.016	0.96 ± 0.02	0.9694 ± 0.0075	0.98 ± 0.023	0.93 ± 0.021	0.941 ± 0.031
E7EUT5|P04406 (UniProt P04406)	1.01 ± 0.012	0.959 ± 0.074	0.9969 ± 0.0069	0.939 ± 0.043	0.954 ± 0.024	0.944 ± 0.059
NUDT21 (UniProt O43809)	1.95 ± 0.11	2.06 ± 0.064	2.18 ± 0.1	2.25 ± 0.052	2.31 ± 0.1	2.213 ± 0.019
E9PJI1|Q92993-3|Q92993-4|Q92993|Q92993-2 (UniProt Q92993)	1.06 ± 0.12	0.959 ± 0.11	1.13 ± 0.17	1.1 ± 0.19	1.06 ± 0.21	1.13 ± 0.1
B4DWF2|Q9UKS7|Q9UKS7-2 (UniProt Q9UKS7)	1.02 ± 0.062	1.03 ± 0.072	1.04 ± 0.061	1.11 ± 0.089	1.1 ± 0.061	1.2 ± 0.066
UniProt O15169|O15169-2	1.05 ± 0.17	0.887 ± 0.14	0.982 ± 0.19	1.07 ± 0.18	1 ± 0.047	1.15 ± 0.21
UniProt O00567	1.04 ± 0.038	1.1 ± 0.033	1.24 ± 0.02	1.38 ± 0.06	1.68 ± 0.064	2.11 ± 0.2
E7EQI7|Q12768 (UniProt Q12768)	1.06 ± 0.1	1.06 ± 0.075	1.05 ± 0.076	0.962 ± 0.11	1.07 ± 0.068	1.02 ± 0.05
A0A0A0MTC1|A0A0A0MTR7 (UniProt Q63HN8)	1.15 ± 0.14	1.11 ± 0.096	1.12 ± 0.083	1.03 ± 0.074	1.2 ± 0.049	1.11 ± 0.031
I3L448|Q5TC12 (UniProt Q5TC12)	0.982 ± 0.049	0.985 ± 0.028	0.983 ± 0.046	0.998 ± 0.04	0.96 ± 0.04	0.952 ± 0.022
A0A0U1RRK1|F6XEV2|Q9BPX6|Q9BPX6-3|Q9BPX6-2 (UniProt Q9BPX6)	1.01 ± 0.073	1.01 ± 0.045	1.04 ± 0.038	1.05 ± 0.067	1.07 ± 0.066	1.08 ± 0.058
UniProt O14524	0.824 ± 0.11	0.887 ± 0.1	0.841 ± 0.017	0.899 ± 0.066	0.872 ± 0.029	0.896 ± 0.036
A0A0C4DGQ5|P04632 (UniProt P04632)	0.9315 ± 0.0081	0.964 ± 0.077	0.923 ± 0.022	0.884 ± 0.039	0.885 ± 0.0089	0.875 ± 0.06
A0A0C4DGB9|Q9H2U2 (UniProt Q9H2U2)	0.971 ± 0.022	0.97 ± 0.029	0.953 ± 0.03	0.93 ± 0.051	0.952 ± 0.038	0.919 ± 0.037
A0A0B4J2C3|P13693|Q5W0H4 (UniProt P13693)	0.95 ± 0.025	0.942 ± 0.021	0.915 ± 0.025	0.923 ± 0.05	0.919 ± 0.035	0.909 ± 0.048
K7EK70|Q49A26 (UniProt Q49A26)	1.18 ± 0.095	1.25 ± 0.1	1.38 ± 0.1	1.45 ± 0.083	1.57 ± 0.16	1.76 ± 0.081
C9JLB7|Q96HP4 (UniProt Q96HP4)	1.09 ± 0.083	1.1 ± 0.1	1.06 ± 0.075	1.12 ± 0.17	1.17 ± 0.14	1.05 ± 0.042
B4DT96|C9JYA1|O15504|O15504-2 (UniProt O15504)	0.985 ± 0.095	1.21 ± 0.19	1.29 ± 0.17	1.43 ± 0.42	1.42 ± 0.26	1.77 ± 0.49

Reference: the supplement of paper PMC6411743
